Screening results from PubChem.
The list is not random: actives were taken first. Their share in the collection is about 2.4%.
STAT3 inh: STAT3 signaling inhibition. U3A cells, IL-6 STAT3-luciferase reporter, luminescence; host cell line lacks STAT1. inhibition, % at 5.5 µM. hit rate 0.89% among 190,000. AID 862;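 active = inhibition above the mean inhibition across all screened compounds plus 3 SD, cut at about 44% in these data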;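 note: 0% = DMSO only wells and 100% = 100 µM nifuroxazide control wells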
STAT1 blocker: STAT1 signaling inhibition | hit rate 0.35% among 200,000 | NIH 3T3 STAT1-luciferase reporter, IFN-gamma, luminescence | AID 920 | inhibition, % at 5.5 µM;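 active = inhibition above a set limit, the mean inhibition across all tested compounds plus 3 SD, cut at about 34% in these data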;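 note: 0% = IFN-gamma with DMSO and 100% = IFN-gamma with 300 µM nifuroxazide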
TRAIL sens C8: caspase-8 TRAIL sensitization; NB7+C8 cells + TRAIL, ATPlite viability luminescence; hit rate 1% among 360,000; inhibition (viability loss, TRAIL sensitization), % at 10 µM; AID 624354;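 active = compounds causing at least 50% loss of cell viability in the single-dose screen, relative to plate controls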
HSF1 inhib: HSF1 inhibition | AID 2098 | NIH3T3-HGL HSE-luciferase, MG132-induced, luminescence 8 h; hits give low values | hit rate 0.77% among 300,000 | activity change, negative = inhibition, % at 7.5 µM (by protocol);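 active = more than half of replicate wells show activity change below -50%, luminescence cut by over half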;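 note: luciferase reports HSF-1 transcriptional activity via heat shock element; 0% = median of DMSO wells and -100% = zero luminescence signal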
HSP90 inh: blocks HSP90-mediated luciferase refolding in reticulocyte lysate; Rabbit reticulocyte lysate, luciferase refolding luminescence, 3 h; inhibition, % at 5.6 µM; hit rate 0.91% among 290,000;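 active = inhibition above the screen-wide mean plus 3 SD, computed separately per campaign, cut at about 16% in these data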;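 note: 0% = DMSO wells and 100% = 60 µM geldanamycin wells; inhibitors lower the luminescence because luciferase stays unfolded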
PPC-1+TRAIL kill: compounds killing PPC-1 cancer cells with TRAIL present (potentiator screen, no TRAIL-free arm); PPC-1 cells + TRAIL, ATPLite viability luminescence; cell killing (% activity), % at 4 µM or 5 µM; hit rate 0.41% among 220,000; AID 1443;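 active = cell killing above 50% in the first pass at 4 µM, then a duplicate retest at 5 µM averaging 50% or more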;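 note: plate controls were cells with TRAIL plus DMSO for no effect and medium-only wells lacking cells for full effect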
* marks the source's active call; other numbers are inactive results; ? = inconclusive; / = no result given.

SMILES	STAT3 inh	STAT1 blocker	TRAIL sens C8	HSF1 inhib	HSP90 inh	PPC-1+TRAIL kill
COc1cccc2c1OC1(N3CCOCC3)CCCCC1C2C[N+](=O)[O-] (centres undefined)	/	/	3	/	/	/
CC(NS(=O)(=O)c1ccc(Br)cc1F)[C@H](O)c1ccccc1 (some centres undefined)	/	/	-20	/	/	/
Cc1cc(O)c2c(c1)C(=O)[C@@]13Oc4c5c(c(O)c6c(O)cc(C)cc46)C(=O)C[C@H](O)[C@H]5[C@@H]1[C@@H](O)CC(=O)C3=C2O	/	/	-3	/	/	/
CCn1c(S(=O)(=O)O)nc2ccccc21	/	/	3	-69*	-1	-3
O=S1(=O)CC(N2CCCC2)CN1Cc1cn(Cc2ccccc2)nn1 (centres undefined)	/	/	-13	/	/	/
CCc1nnc(NC(=O)c2nc(S(=O)(=O)Cc3ccccc3)ncc2Cl)s1	/	/	94*	-18	1	/
COCCCN1C(=O)C(CC(=O)NC2CCCCC2)CC(C(=O)N(C)C)=C1C (centres undefined)	/	/	-15	/	/	/
CCOc1ccc(CN(C)C(=O)[C@H](Cc2ccccc2)NC(=O)OCc2ccccc2)cc1OC	/	/	51*	5	-3	/
COc1cc(Cl)ccc1OC1(C)CCN(Cc2ccc(-c3ccccn3)cc2)C1 (centres undefined)	/	/	12	/	/	/
CCOC(=O)CSc1cc(CS(C)(=O)=O)nc(-c2ccccn2)n1	2	7	-7	-61*	2	12
COc1ccc(Cn2c(SCc3ccc(C)cc3)nc3cc(OC)c(OC)cc3c2=N)cc1Cl	-7	-6	93*	-26	0	25
Cc1ccccc1CNC(=O)c1ccccc1C(=O)O	2	-4	10	0	16*	0
Cc1ccc(Cl)c2c1NC(=O)C2=O	/	/	-13	/	/	/
COc1ccccc1C(=O)N/C(=C\c1cn(S(=O)(=O)N(C)C)c2ccccc12)C(=O)NCCN1CCOCC1	/	/	-33	-80*	-6	/
Cc1cccc(CN2CCNC2=O)c1	8	9	-6	-71*	3	/
O=C1/C(=C2/NCCN2C2CC(=O)N(c3ccccc3)C2=O)CC/C1=C\c1ccccc1 (centres undefined)	-3	-14	-7	-6	-5	18
Cn1ncc2c(O/N=C(\N)c3ccc(C(F)(F)F)cc3)ncnc21	/	/	95*	6	3	14
O=C(NC1=NCCS1)c1cc(-c2ccc(-c3ccccc3)cc2)nc2ccccc12	-11	-39	65*	28	-2	45
c1ccc(-n2nnnc2Oc2ccc(-c3nnco3)cc2)cc1	0	-2	-11	-70*	2	/
COc1ccc2nc(-c3ccc(F)cc3)sc2c1	/	/	65*	-33	/	/
COC(=O)C1=C(C)N(Cc2ccccc2)C(=O)N[C@H]1c1cccc(C(F)(F)F)c1	/	/	-4	-1	/	9
O=C(CN1C(=O)c2cccc([N+](=O)[O-])c2C1=O)N1CCc2ccccc2C1	/	/	2	/	/	/
O=C(Nc1ccccc1C(=O)O)c1ccccc1	9	3	14	5	4	16
CCc1ccc2oc(C(=O)Nc3cccnc3)c(C)c2c1	/	/	42	21	3	/
C[C@H](O)[C@@H]1CN2CCc3c([nH]c4ccc(-c5ccc6c(c5)OCO6)cc34)[C@@H]2C[C@@H]1N(C)C(=O)NC1CCCCC1	/	/	15	/	/	/
SMILES	STAT3 inh	STAT1 blocker	TRAIL sens C8	HSF1 inhib	HSP90 inh	PPC-1+TRAIL kill
COc1ccc(CC2C(=O)NC(C)C(=O)N(C)C3Cc4ccc(cc4)Oc4cc(ccc4O)CC(C(=O)NC(C)C(=O)NC(C)C(=O)N2C)N(C)C3=O)cc1 (centres undefined)	/	/	66*	/	/	/
Cc1ccccc1C(=O)NC[C@@H]1CCCN2CCCC[C@H]12	/	/	-14	-56*	3	/
O=c1c2c3c(sc2nc2n1N=C(c1cccs1)CS2)CCCC3	27	-16	67*	-24	5	78*
CCCCC(=O)Nc1ccc(N2CCCC2)cc1	14	3	-21	-5	3	/
COc1ccc2c(c1OC)C(=O)N1c3ccccc3C(=O)N(c3ccccc3)C21 (centres undefined)	49*	53*	20	-36	3	20
COc1cccc(C2CC(c3ccccc3)n3ncnc3N2)c1 (centres undefined)	-2	-4	-12	-77*	3	3
CCn1c(N)nc2c1c(=O)n(C)c(=O)n2C	1	-1	12	1	-1	12
COc1ccc(/C=C/C(=O)NC(=S)Nc2ccccn2)cc1	/	/	51*	23	-1	/
COc1cccc(/C=N/Nc2ccnc(=O)[nH]2)c1O	/	/	48*	1	15	/
CCOc1ccc(NC(=O)COC(=O)C2(C)CC2(Cl)Cl)c([N+](=O)[O-])c1 (centres undefined)	4	-2	-9	-53*	-1	-21
CC1CCCN(S(=O)(=O)c2ccc(NC(=O)CNC3CCCC3)cc2)C1 (centres undefined)	/	/	5	-8	6	/
O=C1C=C(Nc2cccc3cccnc23)c2ccccc2C1=O	/	/	-14	8	2	/
CC(NC(=O)Cn1cccc1)c1ccccc1 (centres undefined)	/	/	-2	-7	-3	/
NC(=O)CSc1nnc(-c2ccc3c(c2)OCO3)o1	9	-14	16	1	6	6
CC[C@]12C(=O)N(C)C[C@H]([C@@H]3C(=O)N(C)C(=O)[C@@H]31)N2C(=O)c1ccccc1	/	/	-4	/	/	/
Cc1nn(-c2ccccc2)c(Cl)c1/C=N/NC(=O)c1ccn[nH]1	/	/	75*	22	17*	/
COCCNc1nc(Oc2ccc(C(N)=O)cc2)c2sccc2n1	/	/	-19	/	/	/
Cc1ccc(C(=O)Oc2oc(-c3ccccc3)nc2C=Nc2ccc(N(C)C)cc2)cc1	9	-55	32	89	9	56*
COC(=O)C[C@H]1CC[C@H](NC(=O)c2ccc(F)cc2)[C@@H](CO)O1	/	/	5	/	/	/
Cc1ccc(CNc2ncnc3ccc(-c4ccoc4C)cc23)o1	/	/	0	/	/	/
Cc1ccc(C(=O)NC2=NCCS2)cc1	/	/	/	27	12	-2
CSCCC(C(=O)NC(C)(C)C)n1c(-c2cccc(NC(C)=O)c2)nc2ccccc21 (centres undefined)	/	/	9	/	/	/
O=C(/C=C/c1ccco1)c1ccc(O)cc1	12	2	/	13	2	2
COc1cccc2cc(C(=O)OC3CCN(C)CC3)c(=O)oc12	-1	-7	6	-68*	-5	10
COc1cc(CNc2ncnc3c2ncn3[C@H]2CN(Cc3ccco3)C[C@@H](CO)O2)cc(OC)c1OC	/	/	2	/	/	/
COC(=O)c1c(NC(=O)c2ccc([N+](=O)[O-])o2)sc2c1CCN(C(C)C)C2	/	/	53*	110	5	/
O=C(NC(=S)/C(=C1\CCCCCN1)[N+](=O)[O-])c1ccccc1	/	/	78*	/	/	/
CCOc1ccccc1NC(=O)c1nc(S(=O)(=O)Cc2cccc(C)c2)ncc1Cl	/	/	93*	?	11	/
